Consider nine compounds from PubChem BioAssay.

Structures are written as SMILES. The source made the active and inactive calls. Unless noted, no rule for the calls is given here.

A short description of assay [1]: compound effects on lung adenocarcinoma cell viability – A549, calcein-AM fluorescence, 48 h, basal, profiling panel (AID 1162). Also: test concentration not given here. The settings on record: higher = more signal.
The nature of assay [2]: compound effects on differentiated 3T3-L1 adipocyte viability – cell-based, 3T3-L1 adipocytes, calcein-AM fluorescence, 48 h, basal, profiling panel (AID 1163). Also: test concentration not given here. The settings on record: 3T3-L1 adipocytes viability, higher = more signal.
The nature of assay [3]: compound effects on hepatocellular carcinoma cell viability – HepG2, calcein-AM fluorescence, 48 h, basal, profiling panel (AID 1164). Also: test concentration not given here. The settings on record: higher = more signal.
Assay [4] in a line: compound effects on multiple myeloma cell viability – MM1S, calcein-AM fluorescence, 48 h, basal, profiling panel (AID 1165).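 Also: viability of MM1S multiple myeloma cells under basal unstimulated conditions; test concentration not given here.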 The settings on record: higher = more signal.
Assay [5] is described as follows: calcein-AM signal in unstimulated myeloma cells – cell-based, calcein-AM fluorescence, 48 h, PK04 Diversity Set, profiling panel (AID 1166).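 Also: cells grown under basal conditions without added stimulus; test concentration not given here.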 The settings on record: RPMI8226 myeloma viability, higher = more signal.
A short description of assay [6]: JC-1 mitochondrial signal, unstimulated HepG2 cells – cell-based, JC-1 fluorescence, 24 h, 100 nL compound, profiling panel (AID 1167). Also: test concentration not given here. The following applies: HepG2 mitochondrial potential, higher = more signal.
A short description of assay [7]: JC-1 mitochondrial signal, unstimulated adipocytes – cell-based, JC-1 fluorescence, 3T3-L1 adipocytes, 24 h, 100 nL compound, profiling panel (AID 1168). Also: test concentration not given here. The following applies: JC-1 mitochondrial fluorescence, higher = more signal, called active from +8 up or from −8 down.
Assay [8] in a line: JC-1 mitochondrial signal, unstimulated myeloma cells – cell-based, JC-1 fluorescence, RPMI8226, 24 h, 100 nL compound, profiling panel (AID 1169). Also: test concentration not given here. The following applies: JC-1 mitochondrial potential fluorescence, higher = more signal.
The nature of assay [9]: JC-1 mitochondrial signal, unstimulated MM1S myeloma – cell-based, JC-1 fluorescence, 24 h, 100 nL compound, profiling panel (AID 1170). Also: test concentration not given here. The following applies: MM1S mitochondrial potential, higher = more signal.
A short description of assay [10]: resazurin metabolic signal in A549 cells – cell-based, resazurin fluorescence, 24 h, PK04 Diversity Set, profiling panel (AID 1171). Also: test concentration not given here. The settings on record: A549 viability, higher = more signal, called active from +8 up or from −8 down. Background: Alamar Blue is a resazurin reagent that responds to reducing activity.
The nature of assay [11]: resazurin metabolic signal in HepG2 cells – cell-based, resazurin fluorescence, 24 h, PK04 Diversity Set, profiling panel (AID 1172). Also: test concentration not given here. The settings on record: HepG2 viability, higher = more signal.
Assay [12] can be described thus: budding yeast growth changes without added modifier – OD600, strain BY4716, 24 h, basal condition, primary screen (AID 1173). The following applies: S. cerevisiae BY4716 growth, OD600, 24 h; higher = more signal, called active from +8 up or from −8 down.
Assay [13] is described as follows: viability profiling in MM1S myeloma cells – cell-based, resazurin fluorescence, basal, 24 h, PK04 Diversity Set, profiling panel (AID 1174). Also: test concentration not given here. The settings on record: higher = more signal, called active from +8 up or from −8 down.
The target in assay [14] is Dihydroorotate dehydrogenase (quinone), mitochondrial (Plasmodium falciparum (isolate 3D7)) (UniProt Q08210). Briefly: inhibition of P. falciparum DHODH – biochemical, C-terminal His tag, absorbance 600 nm, primary screen (AID 1175).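 Also: recombinant parasite enzyme with a five histidine tag at its C terminus; test concentration not given here.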 The following applies: PfDHODH enzyme, DCIP absorbance 600 nm; higher = more signal, called active from +8 up or from −8 down.
A short description of assay [15]: inhibition of PAO1 biofilm formation – strain PAO1, LB-PBS medium, absorbance 600 nm, primary screen (AID 1176). Also: test concentration not given here. The following applies: P. aeruginosa PAO1 growth/biofilm, A600, 12 h; higher = more signal.
The nature of assay [16]: growth modulation of vineyard yeast isolate – strain RM11-1a, OD600, basal, 24 h, primary screen (AID 1177).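 Also: cultures grown under basal conditions with no added stressor; test concentration not given here.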 The settings on record: S. cerevisiae RM11-1a growth, OD600, 24 h; higher = more signal, called active from +8 up or from −8 down.
A short description of assay [17]: growth of efflux-deficient E. coli DRC39 – strain DRC39, OD650, 24 h, E. coli filamentation inducers, primary screen (AID 1178).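 Also: growth measured as culture turbidity by optical density at 650 nm; test concentration not given here.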 The following applies: E. coli DRC39 acrAB, higher = more signal, called active from +8 up or from −8 down.
Assay [18] in a line: growth of efflux-deficient E. coli DRC39 – strain DRC39, OD650, 48 h, E. coli filamentation inducers, primary screen (AID 1179).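 Also: screen aims at cell division blockers that make cells filament.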 The following applies: E. coli DRC39 delta-acrAB growth, higher = more signal, called active from +8 up or from −8 down.
The nature of assay [19]: viability profiling in RPMI8226 myeloma cells – cell-based, resazurin fluorescence, basal, 24 h, PK04 Diversity Set, profiling panel (AID 1180).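 Also: RPMI8826 multiple myeloma cell line at 5000 cells per well; test concentration not given here.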 The settings on record: higher = more signal.
Assay [20] concerns the target E3 ubiquitin-protein ligase XIAP (Homo sapiens) (UniProt P98170). Briefly: small molecules binding XIAP protein – biophysical, small-molecule microarray, fluorescence 635 nm, primary screen (AID 1181).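 Also: score merges 667 nm emission and signal to noise over triplicate slides.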 The settings on record: higher = more signal.

Dihydroorotate dehydrogenase (quinone), mitochondrial (Plasmodium falciparum (isolate 3D7)), sequence (Q08210 whole entry, looked up): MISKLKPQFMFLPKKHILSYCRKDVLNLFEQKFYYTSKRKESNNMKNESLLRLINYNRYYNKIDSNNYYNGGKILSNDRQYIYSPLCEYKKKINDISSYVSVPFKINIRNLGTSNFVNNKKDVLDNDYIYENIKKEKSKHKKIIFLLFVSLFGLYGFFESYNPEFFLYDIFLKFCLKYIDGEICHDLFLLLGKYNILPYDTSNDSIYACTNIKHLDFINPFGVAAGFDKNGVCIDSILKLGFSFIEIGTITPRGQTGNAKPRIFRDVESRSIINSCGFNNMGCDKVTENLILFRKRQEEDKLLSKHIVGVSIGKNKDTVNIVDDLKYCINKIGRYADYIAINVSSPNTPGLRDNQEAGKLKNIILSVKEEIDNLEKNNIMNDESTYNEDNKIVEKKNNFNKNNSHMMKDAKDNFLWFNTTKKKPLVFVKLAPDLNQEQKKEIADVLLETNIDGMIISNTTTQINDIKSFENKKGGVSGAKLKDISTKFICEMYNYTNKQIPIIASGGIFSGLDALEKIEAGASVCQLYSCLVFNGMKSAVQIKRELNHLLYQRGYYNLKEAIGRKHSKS
E3 ubiquitin-protein ligase XIAP (Homo sapiens), sequence (P98170 whole entry, looked up): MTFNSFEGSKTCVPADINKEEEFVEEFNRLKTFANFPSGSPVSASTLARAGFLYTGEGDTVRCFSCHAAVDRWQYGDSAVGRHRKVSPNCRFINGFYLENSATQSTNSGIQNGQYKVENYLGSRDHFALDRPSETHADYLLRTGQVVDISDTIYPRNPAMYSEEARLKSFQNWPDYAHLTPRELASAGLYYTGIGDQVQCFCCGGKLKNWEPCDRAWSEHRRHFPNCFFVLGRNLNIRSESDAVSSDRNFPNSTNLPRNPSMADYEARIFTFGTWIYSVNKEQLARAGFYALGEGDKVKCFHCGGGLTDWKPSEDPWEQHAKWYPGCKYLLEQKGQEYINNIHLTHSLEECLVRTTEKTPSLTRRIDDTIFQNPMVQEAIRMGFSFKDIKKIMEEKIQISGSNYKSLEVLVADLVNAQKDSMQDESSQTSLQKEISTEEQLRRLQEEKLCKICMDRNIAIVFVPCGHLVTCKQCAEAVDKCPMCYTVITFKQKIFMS

Take `COCCCNC(=O)[C@@]1(Cc2ccccc2CN=[N+]=[N-])N=C(c2ccc(OCCCO)cc2)O[C@H]1c1ccccc1`: the z-score is -1.15 in [1]; 0.759 in assay [2]; -0.798 in [3]; -2.93 in [4]; -4.32 in assay [5]; 0.331 in assay [6]. Moreover, the z-score in assay [7] is -0.00801 (inactive); in [8] it was -1.25; in [9], -0.69; in assay [10], 0.385 (inactive); in [11] it was 0.636; in assay [12] it was 0.41 (inactive). For the same compound, the z-score in assay [13] was -0.88 (inactive); in [15], -0.317 (inactive); in [16] it was 1.92 (inactive); in [17], 1.28 (inactive); in assay [18], 0.242 (inactive); in assay [19], -1.75. Also, the composite z-score in [14] was 1.22 (inactive); in assay [20], -0.052.
In the case of `CN1C(=O)C2C=CC(C(O)c3ccc(F)cc3)N(Nc3ccccc3)C2C1=O` (stereo not given), the z-score in assay [1] was -0.434; in assay [2], -1.02; in assay [3], -0.613; in assay [4], -1.82; in assay [5], 0.196; in [6], -1.81. In addition, the z-score is -0.8 (inactive) in [7]; 0.663 in assay [8]; 0.431 in assay [9]; -0.369 (inactive) in assay [10]; -1.05 in [11]; 0.544 (inactive) in [12]. For the same compound, the z-score was -1.24 (inactive) in assay [13]; 0.944 (inactive) in assay [15]; 1.38 (inactive) in assay [16]; -1.03 (inactive) in [17]; -0.894 (inactive) in assay [18]; -1.58 in [19]. Also, the composite z-score in [14] is 0.869 (inactive); in assay [20] it was 0.0761.
On to `CCCCC(=C=CC[C@@H](O)c1ccccc1OCCO)C[C@@H](O)COCc1ccccc1`, for which the z-score in assay [1] was 0.75; in assay [2] it was 0.52; in assay [3] it was 0.522; in assay [4], -2.34; in assay [5] it was -2.12; in assay [6] it was 0.554. For the same compound, the z-score in assay [7] was 0.623 (inactive); in assay [8], -0.261; in [9] it was 0.13; in assay [10], 0.607 (inactive); in assay [11], -0.202; in assay [12] it was -0.984 (inactive). Also, the z-score in assay [13] is 0.12 (inactive); in assay [15], 0.0478 (inactive); in assay [16] it was -2.79 (inactive); in assay [17], 0.666 (inactive); in assay [18] it was 0.406 (inactive); in assay [19], 0.267. Also, the values for the composite z-score in assay [14] and in [20] were -2.09 (inactive) and 0.0022, respectively.
With `O=C1C2C=CC(C(O)c3ccc(Br)cc3)N(Nc3ccccc3F)C2C(=O)N1c1ccccc1` (stereo not given), the z-score in assay [1] is 1.79; in assay [2], 0.085; in assay [3], 0.418; in assay [4], 1.05; in [5] it was -0.0004; in assay [6] it was -0.629. The z-score in assay [7] is -1.56 (inactive); in assay [8], 0.417; in assay [9] it was -1.46; in assay [10], 0.0502 (inactive); in assay [11], 0.732; in [12], -2.45 (inactive). For the same compound, the z-score in assay [13] is -0.18 (inactive); in [15], 0.629 (inactive); in assay [16] it was -1.17 (inactive); in assay [17], 0.774 (inactive); in assay [18], 2.06 (inactive); in [19] it was 0.489. Besides, the composite z-score in assay [14] is 0.356 (inactive); in assay [20], 0.0933.
As to `COCCOC(=O)N1C(=O)[C@@]2(c3cc(C#CC4=CCCCC4)ccc31)[C@H](c1ccc(O)cc1)N1[C@H](c3ccccc3)[C@H](c3ccccc3)OC(=O)[C@H]1[C@@H]2C(=O)N1CCN(c2ncccn2)CC1`, the z-score is -0.462 in assay [1]; -0.89 in assay [2]; 0.19 in assay [3]; 0.444 in [4]; 0.771 in assay [5]; 0.642 in [6]. In addition, the z-score in assay [7] is 1.87 (inactive); in assay [8] it was 0.736; in assay [9], -0.587; in assay [10] it was 0.0994 (inactive); in assay [11], 0.295; in assay [12], 0.343 (inactive). Also, the z-score in assay [13] is 0.182 (inactive); in assay [15], 0.29 (inactive); in [16] it was 0.516 (inactive); in assay [17], 0.777 (inactive); in [18] it was 0.731 (inactive); in assay [19], -0.169. Moreover, the results for the composite z-score in assay [14] and in assay [20] were 0.524 (inactive) and -0.0761, respectively.
Consider `CCCCC(O)C1C=CC2C(=O)N(c3ccccc3)C(=O)C2N1Nc1ccc(C(C)C)cc1` (stereo not given), for which the z-score was -0.341 in assay [1]; -1.52 in assay [2]; 1.6 in assay [3]; -0.603 in [4]; -0.216 in assay [5]; -1.29 in assay [6]. Further, the z-score was -1.04 (inactive) in assay [7]; -0.749 in [8]; -0.557 in [9]; -0.762 (inactive) in assay [10]; -0.741 in [11]; -0.443 (inactive) in assay [12]. Moreover, the z-score in [13] was -1.1 (inactive); in assay [15], 1.14 (inactive); in [16], 0.477 (inactive); in assay [17] it was -0.622 (inactive); in assay [18], 0.0644 (inactive); in [19], -0.471. The composite z-score is 0.119 (inactive) in assay [14] and 0.199 in assay [20].
For `C=C(C)c1cc2c(c(CCCCCC)n1)[Si](C(C)C)(C(C)C)OC2`, the z-score in [1] is -0.926; in [2], -0.197; in assay [3], -0.567; in [4], 0.134; in assay [5], 0.414; in [6] it was -0.592. Also, the z-score was -0.617 (inactive) in assay [7]; 0.56 in assay [8]; -0.369 in assay [9]; 0.867 (inactive) in [10]; -0.0592 in assay [11]; 1.37 (inactive) in [12]. The z-score was 0.272 (inactive) in assay [13]; -0.735 (inactive) in [15]; 1.06 (inactive) in [16]; 0.251 (inactive) in [17]; 0.246 (inactive) in assay [18]; 0.16 in [19]. For the same compound, the composite z-score in assay [14] was 4.59 (inactive); in assay [20], 0.0623.
Turning to `COc1ccc(-c2nc(-c3ccccc3)c3c(c2C)CO[Si]3(C(C)C)C(C)C)cn1`, the z-score in assay [1] was -0.0364; in assay [2], -0.628; in assay [3], -0.292; in assay [4] it was -1.03; in assay [5] it was -3.63; in [6], -0.922. Further, the z-score in assay [7] is -1.72 (inactive); in assay [8], -0.443; in [9], -0.294; in assay [10], 1.95 (inactive); in assay [11] it was 0.539; in assay [12], 0.232 (inactive). Besides, the z-score in [13] is 0.151 (inactive); in [15], 1.35 (inactive); in [16], -0.278 (inactive); in assay [17] it was -0.512 (inactive); in assay [18], -0.329 (inactive); in assay [19] it was -0.82. The composite z-score in assay [14] is 0.366 (inactive); in assay [20], -0.0943.
Consider `CCOC(=O)c1ccc(NC(=O)O[C@H]2[C@H](OC(=O)Nc3ccc4c(c3)OCO4)[C@@H](OC(=O)Nc3ccc4c(c3)OCO4)[C@@H](OC)O[C@@H]2CO)cc1`, for which the z-score in [1] was -0.742; in [2], 0.558; in [3] it was -1.09; in [4], -1.05; in [5], -0.141; in assay [6] it was 0.305. For the same compound, the z-score is 0.463 (inactive) in [7]; -0.66 in assay [8]; -0.979 in assay [9]; -0.214 (inactive) in assay [10]; -0.741 in assay [11]; 1.1 (inactive) in [12]. Moreover, the z-score in assay [13] is -0.849 (inactive); in assay [15] it was 2.08 (inactive); in assay [16], 2.29 (inactive); in assay [17], 1.04 (inactive); in [18], -0.0515 (inactive); in [19], -0.836. In addition, the composite z-score in assay [14] is 0.0737 (inactive); in assay [20], 0.519.
